Records with an inconclusive call do not appear. Calls of active or inactive are those of the source. Calls follow the shape of the dose curve; as a rule, active = well fitted curve in the direction sought with a large enough effect; inconclusive = small, poorly fitted or top-dose-only effect, or another doubt; inactive = no such curve, though single readings can be large; an effect the other way counts as inactive or inconclusive.

The nature of assay [1]: qHTS of pediatric cancer cell lines to identify multiple opportunities for drug repurposing: Primary screen for A673 cells (AID 1347092). Also: potency is read from the fitted curve at half-maximal effect; nearly all actives have a fitted effect of over 45% in size. A digest of the protocol:
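A673 cells (500-1,000 cells/well in growth media) were pre-incubated 5 h at 37 degrees C, then exposed to compounds for 48 h. Viability was read as CellTiter-Glo luminescence; concentration-response curves came directly from the primary screen.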

Assay [2] can be described thus: qHTS of pediatric cancer cell lines to identify multiple opportunities for drug repurposing: Primary screen for BT-37 cells (AID 1347094). Also: potency is read from the fitted curve at half-maximal effect. A digest of the protocol:
(§1)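 Cells seeded at 500-1,000 cells/well in growth media, rested 5 hours at 37 degrees C, 5% CO2, then dosed; MIPE compounds at 11-point (from 0.78 nM) and NPC at 8-point (from 0.59 nM) final concentrations. Viability by CellTiter-Glo luminescence after 48 hours.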

Assay [3] in a line: qHTS of pediatric cancer cell lines to identify multiple opportunities for drug repurposing: Primary screen for U-2 OS cells (AID 1347096). Also: nearly all actives have a fitted effect of over 50% in size. The procedure, abridged: (§2)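 Cells (500-1,000/well) in growth media were settled 5 h at 37 degrees C, then given compounds for 48 h. Viability was read as CellTiter-Glo luminescence. Primary runs used MIPE at 11 points (0.78 nM-46 µM) and NPC at 8 points (0.59 nM-46 µM); follow-ups used 11 points.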

Assay [4] can be described thus: qHTS of pediatric cancer cell lines to identify multiple opportunities for drug repurposing: Primary screen for Rh18 cells (AID 1347102). Also: nearly all actives have a fitted effect of over 65% in size. Also: potency is read from the fitted curve at half-maximal effect. A digest of the protocol:
as §2

Assay [5] in a line: qHTS of pediatric cancer cell lines to identify multiple opportunities for drug repurposing: Primary screen for OHS-50 cells (AID 1347103). Also: potency is read from the fitted curve at half-maximal effect; nearly all actives have a fitted effect of over 40% in size. The procedure, abridged: (§3)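 Cells (500-1,000/well) rested 5 h, then received compounds for 48 h; metabolically active cells were measured by CellTiter-Glo luminescence. Final concentrations spanned up to 46 µM (MIPE, 11-point) or 0.59 nM-46 µM (NPC, 8-point) in primary screens, 11-point in follow-ups.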

Assay [6] is described as follows: qHTS of pediatric cancer cell lines to identify multiple opportunities for drug repurposing: Primary screen for RD cells (AID 1347104). Also: nearly all actives have a fitted effect of over 55% in size. Also: potency is read from the fitted curve at half-maximal effect. A digest of the protocol: as §1
A short description of assay [7]: qHTS of pediatric cancer cell lines to identify multiple opportunities for drug repurposing: Primary screen for MG 63 (6-TG R) cells (AID 1347105). Also: nearly all actives have a fitted effect of over 50% in size. Also: potency is read from the fitted curve at half-maximal effect. A digest of the protocol: as §1
The nature of assay [8]: qHTS of pediatric cancer cell lines to identify multiple opportunities for drug repurposing: Primary screen for control Hh wild type fibroblast cells (AID 1347106).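 Also: series mostly up to about 46 µM; a drop in luminescence marks cytotoxicity and a rise apparent proliferation; nearly all actives have a fitted effect of over 55% in size.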 A digest of the protocol: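 Viability after 48 h compound treatment at 37C, 500-1,000 cells/well, read as ATP luminescence with CellTiter-Glo. Primary screens used 11-point (MIPE, 0.78 nM-46 µM) or 8-point (NPC, 0.59 nM-46 µM) final concentrations; follow-up screens used 11-point dilutions.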

Assay [9] is described as follows: qHTS of pediatric cancer cell lines to identify multiple opportunities for drug repurposing: Primary screen for Rh30 cells (AID 1347107). Also: nearly all actives have a fitted effect of over 75% in size. Also: potency is read from the fitted curve at half-maximal effect. The procedure, abridged: as §2
The nature of assay [10]: qHTS of pediatric cancer cell lines to identify multiple opportunities for drug repurposing: Primary screen for Rh41 cells (AID 1347108). Also: nearly all actives have a fitted effect of over 70% in size. Also: potency is read from the fitted curve at half-maximal effect. A digest of the protocol: as §1
The nature of assay [11]: qHTS of pediatric cancer cell lines to identify multiple opportunities for drug repurposing: Primary screen for SK-N-MC cells (AID 1347093). Also: potency is read from the fitted curve at half-maximal effect. The procedure, abridged:
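Metabolically active cells were quantified by ATP-dependent luminescence (CellTiter-Glo, 15 min at room temperature) following 48 h treatment. Cells had been plated at 500-1,000 per well and settled for 5 h beforehand.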

A short description of assay [12]: qHTS of pediatric cancer cell lines to identify multiple opportunities for drug repurposing: Primary screen for NB1643 cells (AID 1347099). Also: nearly all actives have a fitted effect of over 50% in size. Also: potency is read from the fitted curve at half-maximal effect. The procedure, abridged:
as §1

The nature of assay [13]: qHTS of pediatric cancer cell lines to identify multiple opportunities for drug repurposing: Primary screen for LAN-5 cells (AID 1347100). Also: potency is read from the fitted curve at half-maximal effect. A digest of the protocol: as §2
Assay [14] is described as follows: qHTS of pediatric cancer cell lines to identify multiple opportunities for drug repurposing: Primary screen for NB-EBc1 cells (AID 1347095). Also: potency is read from the fitted curve at half-maximal effect. The procedure, abridged: as §1
Assay [15] can be described thus: qHTS of pediatric cancer cell lines to identify multiple opportunities for drug repurposing: Primary screen for Saos-2 cells (AID 1347097). Also: potency is read from the fitted curve at half-maximal effect; nearly all actives have a fitted effect of over 40% in size. The procedure, abridged: as §1
The nature of assay [16]: qHTS of pediatric cancer cell lines to identify multiple opportunities for drug repurposing: Primary screen for SK-N-SH cells (AID 1347098). Also: potency is read from the fitted curve at half-maximal effect; nearly all actives have a fitted effect of over 65% in size. A digest of the protocol: as §3
Assay [17] is described as follows: qHTS of pediatric cancer cell lines to identify multiple opportunities for drug repurposing: Primary screen for BT-12 cells (AID 1347101). Also: nearly all actives have a fitted effect of over 25% in size. Also: potency is read from the fitted curve at half-maximal effect. A digest of the protocol:
as §3

Regarding `Nc1ccn([C@@H]2O[C@H](CO)[C@@H](O)[C@H]2O)c(=O)n1`, the Potency in assay [1] is 0.0235 µM (active); in assay [2], 0.0077 µM (active); in [5] it was 13.7 µM (active). The Potency entry in [3], in assay [4], in assay [6], in [7], in assay [8] and in assay [9] was “inactive” each time. In addition, in assay [10], the Potency result is “inactive”.

For the compound `CC(O)=C(C#N)C(=O)Nc1ccc(C(F)(F)F)cc1`, the Potency is 18.7 µM (active) in assay [1], 4.69 µM (active) in [11] and 23.5 µM (active) in assay [12]. The Potency result in assay [3], in assay [13] and in assay [4] was “inactive” each time.

On to `CN(C(Cc1ccc(OS(=O)(=O)c2cccc3cnccc23)cc1)C(=O)N1CCN(c2ccccc2)CC1)S(=O)(=O)c1cccc2cnccc12` (stereo unspecified), for which the results for the Potency in assay [1], in assay [5] and in [7] were 18.7 µM (active), 13.7 µM (active) and 14.8 µM (active), respectively. The Potency result in assay [2] and in [9] was “inactive” throughout.

`C[C@]12CC[C@@H]3c4ccc(O)cc4CC[C@H]3[C@H]1[C@@H](O)[C@@H](O)[C@H]2O`: the Potency in assay [1] was 14.8 µM (active). Also, the Potency entry in assay [2], in assay [14], in assay [3] and in assay [9] was “inactive” in each case.

For the compound `COc1cc(Cl)cn2c(-c3cccc(NC4CNC4)n3)cnc12`, the Potency was 4.69 µM (active) in assay [1], 2.96 µM (active) in assay [14], 16.6 µM (active) in assay [13] and 12.2 µM (active) in assay [5]. Further, the Potency entry in assay [4], in [6] and in [8] was “inactive” in each case.

Take `O=C(C=Cc1ccc(O)cc1)c1ccc(O)cc1O`: the Potency is 18.7 µM (active) in assay [1]; 37.2 µM (active) in assay [11]; 18.7 µM (active) in [15]; 6.07 µM (active) in assay [16]; 13.2 µM (active) in assay [12]. In assay [4], the Potency entry is “inactive”.

Consider `c1ccc(-c2oc3ncnc(NC[C@@H]4CCCO4)c3c2-c2ccccc2)cc1`, for which the Potency in [1] was 23.5 µM (active); in assay [15], 29.6 µM (active); in assay [16], 24.1 µM (active); in assay [13], 18.7 µM (active); in [5], 27.3 µM (active); in assay [6], 29.6 µM (active). In addition, the Potency in assay [9] and in assay [10] was 18.7 µM (active) throughout. The Potency result in assay [3] and in [8] was “inactive” throughout.

Turning to `CCOc1ccccc1N=Nc1c(C)[nH]n(-c2nc(-c3ccccc3)cs2)c1=O`, the figures for the Potency in assay [11] and in [12] were 0.209 µM (active) and 1.18 µM (active), respectively. For the same compound, the Potency result in [2], in assay [14], in assay [3], in [17], in assay [4] and in assay [8] was “inactive” throughout.

In the case of `Cc1cc(C(C)Nc2ccccc2)c2nc(N3CCOCC3)cc(=O)n2c1` (stereo unspecified), the Potency in [1] was 0.935 µM (active); in assay [11], 0.132 µM (active); in [5], 24.3 µM (active). The Potency result in assay [3], in [17] and in assay [8] was “inactive” each time.

With `O=[N+]([O-])c1ccc(Nc2ccccc2-c2ccccc2)c2nonc12`, the values for the Potency in assay [11] and in [14] were 29.6 µM (active) and 23.5 µM (active), respectively. Also, the Potency entry in [2], in assay [3] and in assay [4] was “inactive” throughout.

`O=C1CN2Cc3c(ccc(Cl)c3Cl)N=C2N1`: the Potency entry in assay [3], in assay [12] and in assay [7] was “inactive” each time. In [5], the Potency was 21.7 µM (active).

For `CC(C)N(CCCNC(=O)Nc1ccc(C(C)(C)C)cc1)C[C@H]1O[C@@H](n2cc(Br)c3c(N)ncnc32)[C@H](O)[C@H]1O`, the Potency was 18.7 µM (active) in assay [1]; 24.3 µM (active) in [2]; 24.1 µM (active) in [16]; 24.3 µM (active) in [17]; 20.9 µM (active) in [4]; 24.3 µM (active) in assay [5]. Further, the figures for the Potency in assay [6] and in assay [10] were 29.6 µM (active) and 18.7 µM (active), respectively. Further, the Potency entry in assay [14] and in [3] was “inactive” in each case.

As for `CCC(=C(c1ccc(O)cc1)c1ccc(OCCNC)cc1)c1ccccc1`, the Potency in assay [1] is 37.2 µM (active); in assay [15] it was 18.7 µM (active); in assay [16], 34.1 µM (active); in [12], 23.5 µM (active); in [13] it was 26.4 µM (active); in assay [17] it was 27.3 µM (active). For the same compound, the Potency in assay [5] is 21.7 µM (active); in [6] it was 33.2 µM (active); in [7], 23.5 µM (active).

The record behind these values is PubChem BioAssay (NCATS).
